In PubChem BioAssay (EPA / NIEHS) one finds outcome and AC50 data, which are given here for 9 molecules.

Each structure is given as a SMILES string. Where “and” joins values, the source holds several entries; their conditions need not be identical. Equal entries are not always repeated. Where a structure was tested more than once in an assay, its records may differ in their call. Calls of active or inactive are those of the source. The calls were made as follows: active = hit-call score of the fitted dose curve at least 0.9, where 1 is the maximum; inactive = score below 0.9.

Read-out in assay [1]: Human Leukocyte Antigen - DR isotype (HLADR), HLA-DRA (gene 3122)
In words: BSK_CASM3C_HLADR: BioMAP Diversity Plus: CASM3C Assay for Human Leukocyte Antigen - DR isotype (HLADR) Biomarker Activity (AID 2283043).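 Also: cell-surface HLA-DR protein level quantified by ELISA.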 The conditions noted are these: primary human coronary artery smooth muscle cells; actives raise or lower the signal.

Read-out in assay [2]: Macrophage colony-stimulating factor (MCSF), CSF1 (gene 1435)
In words: BSK_CASM3C_MCSF: BioMAP Diversity Plus: CASM3C Assay for Macrophage colony-stimulating factor (MCSF) Biomarker Activity (AID 2283044).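 Also: M-CSF protein amount quantified by ELISA after 24 h exposure.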 The conditions noted are these: primary human coronary artery smooth muscle cells; actives raise or lower the signal.

Read-out in assay [3]: Low-density lipoprotein receptor (LDLR), LDLR (gene 3949)
The experiment in a line: BSK_CASM3C_LDLR: BioMAP Diversity Plus: CASM3C Assay for Low-density lipoprotein receptor (LDLR) Biomarker Activity (AID 2283045).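 Also: LDLR protein level on the cell surface quantified by ELISA.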 The conditions noted are these: primary human coronary artery smooth muscle cells; actives raise or lower the signal.

Read-out in assay [4]: Monocyte Chemoattractant Protein-1 (MCP1), CCL2 (gene 6347)
The experiment in a line: BSK_CASM3C_MCP1: BioMAP Diversity Plus: CASM3C Assay for Monocyte Chemoattractant Protein-1 (MCP1) Biomarker Activity (AID 2283046).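 Also: MCP-1 level quantified by ELISA 24 h after dosing.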 The conditions noted are these: primary human coronary artery smooth muscle cells; actives raise or lower the signal.

Assay [5] in a line: BSK_CASM3C_Proliferation: Cell Proliferation Assessment in the BioMAP Diversity Plus: CASM3C Assay (AID 2283047).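 Also: sulforhodamine B total protein stain as relative cell number at 560 nm; sub-confluent cells exposed 48 h before staining; fitted both ways against DMSO so gain or loss of cell number.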 The note with it: primary human coronary artery smooth muscle cells.
Read-out in assay [6]: Monokine induced gamma interferon (MIG), CXCL9 (gene 4283)
In words: BSK_CASM3C_MIG: BioMAP Diversity Plus: CASM3C Assay for Monokine induced gamma interferon (MIG) Biomarker Activity (AID 2283048).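 Also: MIG protein level measured by ELISA.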 The conditions noted are these: primary human coronary artery smooth muscle cells; actives raise or lower the signal.

Read-out in assay [7]: serum amyloid A (SAA), SAA1 (gene 6288)
In words: BSK_CASM3C_SAA: BioMAP Diversity Plus: CASM3C Assay for serum amyloid A (SAA) Biomarker Activity (AID 2283049).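 Also: SAA protein level quantified by ELISA.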 The conditions noted are these: primary human coronary artery smooth muscle cells; actives raise or lower the signal.

Assay [8] is described as follows: BSK_CASM3C_SRB: Viability Assessment in the BioMAP Diversity Plus: CASM3C Assay (AID 2283050).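 Also: total protein by SRB staining as cytotoxicity measure in parallel cultures.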 The note with it: primary human coronary artery smooth muscle cells.
Read-out in assay [9]: Thrombomodulin, THBD (gene 7056)
In words: BSK_CASM3C_Thrombomodulin: BioMAP Diversity Plus: CASM3C Assay for Thrombomodulin Biomarker Activity (AID 2283051).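 Also: thrombomodulin protein level measured by ELISA 24 h after dosing.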 The note with it: primary human coronary artery smooth muscle cells; actives raise or lower the signal.

Read-out in assay [10]: Tissue Factor, F3 (gene 2152)
The experiment in a line: BSK_CASM3C_TissueFactor: BioMAP Diversity Plus: CASM3C Assay for Tissue Factor Biomarker Activity (AID 2283052).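 Also: cell surface tissue factor protein level read by ELISA.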 The note with it: primary human coronary artery smooth muscle cells; actives raise or lower the signal.

Read-out in assay [11]: Interferon-gamma inducible Protein 10 (IP10), CXCL10 (gene 3627)
In words: BSK_hDFCGF_IP10: BioMAP Diversity Plus: hDFCGF Assay for Interferon-gamma inducible Protein 10 (IP10) Biomarker Activity (AID 2283053). The conditions noted are these: primary human foreskin fibroblasts; actives raise or lower the signal. In a few lines:
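Primary foreskin fibroblasts, human; 24 h compound exposure; IP-10 by ELISA; bidirectional fit vs DMSO.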

Read-out in assay [12]: Urokinase-type plasminogen activator receptor (uPAR), PLAUR (gene 5329)
The experiment in a line: BSK_CASM3C_uPAR: BioMAP Diversity Plus: CASM3C Assay for Urokinase-type plasminogen activator receptor (uPAR) Biomarker Activity (AID 2283054).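 Also: cell-surface uPAR protein level quantified by ELISA.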 The note with it: primary human coronary artery smooth muscle cells; actives raise or lower the signal.

Read-out in assay [13]: Vascular cell adhesion molecule 1 (VCAM1), VCAM1 (gene 7412)
In words: BSK_CASM3C_VCAM1: BioMAP Diversity Plus: CASM3C Assay for Vascular cell adhesion molecule 1 (VCAM1) Biomarker Activity (AID 2283055).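 Also: VCAM-1 protein level quantified by ELISA on the cells.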 The conditions noted are these: primary human coronary artery smooth muscle cells; actives raise or lower the signal.

Read-out in assay [14]: Collagen III, COL3A1 (gene 1281)
In words: BSK_hDFCGF_CollagenIII: BioMAP Diversity Plus: hDFCGF Assay for Collagen III Biomarker Activity (AID 2283056). The conditions noted are these: primary human foreskin fibroblasts; actives raise or lower the signal. In a few lines:
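Response relative to DMSO, fitted in both directions, reflects ELISA-measured collagen III in human primary skin fibroblasts 24 h after compound addition.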

Read-out in assay [15]: Epidermal growth factor receptor (EGFR), EGFR (gene 1956)
The experiment in a line: BSK_hDFCGF_EGFR: BioMAP Diversity Plus: hDFCGF Assay for Epidermal growth factor receptor (EGFR) Biomarker Activity (AID 2283057). The conditions noted are these: primary human foreskin fibroblasts; actives raise or lower the signal. In a few lines: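 hDFCGF system, primary human foreskin fibroblasts; compound 24 h; EGFR measured by ELISA; DMSO = negative control/baseline; bidirectional fitting.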

Read-out in assay [16]: Interleukin-8 (IL8), CXCL8 (gene 3576)
The experiment in a line: BSK_hDFCGF_IL8: BioMAP Diversity Plus: hDFCGF Assay for Interleukin-8 (IL8) Biomarker Activity (AID 2283058). The note with it: primary human foreskin fibroblasts; actives raise or lower the signal. In a few lines:
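Fibroblast monolayers (human foreskin, hDFCGF) received test chemical for 24 h before ELISA detection of IL-8; either increases or decreases relative to DMSO count as activity.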

Assay [17] in a line: BSK_hDFCGF_Proliferation: Cell Proliferation Assessment in the BioMAP Diversity Plus: hDFCGF Assay (AID 2283059).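 Also: curves fitted for both rise and fall of signal versus DMSO baseline.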 The note with it: primary human foreskin fibroblasts. In a few lines: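 Sub-confluent human foreskin fibroblast cultures receive test chemical […]. Relative cell number is quantified by sulforhodamine B staining (0.1%, after 10% TCA fixation) at 560 nm, with bidirectional fitting referenced to DMSO.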

Read-out in assay [18]: Macrophage colony-stimulating factor (MCSF), CSF1 (gene 1435)
In words: BSK_hDFCGF_MCSF: BioMAP Diversity Plus: hDFCGF Assay for Macrophage colony-stimulating factor (MCSF) Biomarker Activity (AID 2283060). The note with it: primary human foreskin fibroblasts; actives raise or lower the signal. In a few lines:
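fibroblasts (human foreskin, primary), 24 h post-dose; M-CSF by ELISA; bidirectional fit, DMSO = baseline.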

A short description of assay [19]: BSK_hDFCGF_SRB: Viability Assessment in the BioMAP Diversity Plus: hDFCGF Assay (AID 2283061).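 Also: cells exposed to compound for 24 h before the read.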 The conditions noted are these: primary human foreskin fibroblasts. In a few lines:
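SRB-based viability read on primary human skin fibroblasts at 24 h: TCA fixation, 0.1% dye, 560 nm. Gain or loss of signal is fitted against the DMSO negative control.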

Read-out in assay [20]: TIMP metallopeptidase inhibitor 1 (TIMP1), TIMP1 (gene 7076)
The experiment in a line: BSK_hDFCGF_TIMP1: BioMAP Diversity Plus: hDFCGF Assay for TIMP metallopeptidase inhibitor 1 (TIMP1) Biomarker Activity (AID 2283062). The conditions noted are these: primary human foreskin fibroblasts; actives raise or lower the signal. The essentials:
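Bidirectional curve fitting against DMSO baseline yielded this endpoint, based on ELISA detection of TIMP-1 in primary human foreskin fibroblasts exposed to compound for 24 h.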

As to `O=c1c2ccccc2oc2ccccc12`, the outcome in assay [1], in assay [2], in assay [3], in assay [4], in [5] and in assay [6] was inactive. Further, the outcome in assay [7], in [8], in assay [9], in assay [11], in assay [12] and in [13] was inactive. For the same molecule, the result in [14], in [15], in [16], in assay [17], in assay [18] and in assay [19] was inactive. For the same molecule, the result in [20] was inactive. Also, in assay [10], the AC50 was 2.7 µM (active).

On to `CCO[Si](CCCN=C=O)(OCC)OCC`, for which the result in assay [1], in assay [2], in [3], in assay [4], in assay [5] and in assay [6] was inactive. For the same molecule, the outcome in [7], in [8], in assay [9], in assay [10], in assay [11] and in [12] was inactive. Moreover, the outcome in assay [13], in [14], in assay [15], in assay [16], in assay [17] and in assay [18] was inactive. Also, the result in [19] and in [20] was inactive.

For the molecule `CCCCCCCCCCCCCCCC[N+](C)(C)CC`, the AC50 was 2.97 µM (active) in [1]; 1.93 µM (active) in assay [2]; 2.94 µM (active) in assay [3]; 3.54 µM (active) in assay [4]; 1.61 µM (active) in [5]; 6.02 µM (active) in assay [6]. The AC50 is 2.61 µM (active) in assay [7]; 1.88 µM (active) in assay [8]; 2.19 µM (active) in [10]; 2.84 µM (active) in assay [11]; 3.16 µM (active) in [12]; 4.21 µM (active) in assay [13]. Moreover, the AC50 was 0.447 µM (active) in assay [14]; 12.4 µM (active) in assay [16]; 484 nM (active) in assay [17]; 1.49 µM (active) in [18]; 1.28 µM (active) in [19]; 1.89 µM (active) in assay [20]. In addition, the result in [9] and in assay [15] was inactive.

As to `c1ccc2c(c1)ccc1cc3c(ccc4ccccc43)cc12`, the outcome in assay [1], in assay [2], in assay [3], in [4], in [5] and in assay [6] was inactive. For the same molecule, the result in [7], in [8], in assay [9], in assay [10], in assay [11] and in assay [12] was inactive. In addition, the outcome in assay [13], in [14], in [15], in assay [16], in assay [17] and in assay [18] was inactive. Also, the result in assay [19] and in assay [20] was inactive. The AC50 in assay [9] was 0.0962 µM (active).

Regarding `O=C(Nc1ccccc1SSc1ccccc1NC(=O)c1ccccc1)c1ccccc1`, the AC50 in [1] was 5.29 µM (active); in [5], 5.1 µM (active); in [7] it was 5.22 µM (active); in assay [9], 5.27 µM (active); in assay [12], 5.17 µM (active); in assay [13] it was 5.16 µM (active). Besides, the result in assay [2], in [3], in assay [4], in assay [6], in assay [8] and in assay [10] was inactive. Moreover, the outcome in [11], in [14], in assay [15], in assay [16], in assay [17] and in assay [18] was inactive. In addition, the result in assay [19] and in assay [20] was inactive.

With `O=C1CCCN1CCO`, the outcome in [1], in assay [2], in assay [3], in [4], in [5] and in assay [6] was inactive. Moreover, the result in [7], in assay [8], in assay [9], in assay [10], in [11] and in assay [12] was inactive. Moreover, the result in assay [13], in assay [14], in [15], in assay [16], in assay [17] and in assay [18] was inactive. The result in assay [19] and in assay [20] was inactive.

As to `CC(C)(c1cc(Br)c(OCCO)c(Br)c1)c1cc(Br)c(OCCO)c(Br)c1`, the outcome in assay [1], in assay [3], in assay [4], in assay [5], in assay [6] and in [7] was inactive. Moreover, the result in assay [8], in [9], in assay [10], in [12], in assay [15] and in assay [16] was inactive. In addition, the AC50 in assay [2] was 4.39 µM (active); in assay [11] it was 23.3 µM (active); in assay [13], 6.14 µM (active); in assay [14] it was 4.6 µM (active); in assay [17] it was 4470 nM (active); in [18], 8.17 µM (active). Also, the AC50 is 16.2 µM (active) in [19] and 25.4 µM (active) in assay [20].

On to `CCCCCCCCc1ccc(Nc2ccc(CCCCCCCC)cc2)cc1`, for which the result in assay [1], in [2], in assay [3], in [4], in [6] and in assay [7] was inactive. Further, the result in assay [8], in assay [9], in assay [10], in assay [11], in [12] and in assay [13] was inactive. In addition, the outcome in [14], in assay [15], in assay [16], in assay [17], in [18] and in assay [19] was inactive. Moreover, the outcome in [20] was inactive. In addition, in [5], the AC50 was 14.9 µM (active).

In the case of `C=C[Si](OC(C)=O)(OC(C)=O)OC(C)=O`, the result in assay [1], in [2], in [3], in assay [4], in assay [5] and in assay [6] was inactive. Besides, the result in [7], in assay [8], in [9], in assay [10], in assay [11] and in assay [12] was inactive. In addition, the result in assay [13], in [14], in [15], in assay [16], in assay [18] and in assay [19] was inactive. The outcome in assay [20] was inactive. Moreover, the AC50 is 1.25 µM (active) in assay [3]; 3.16 µM (active) in [14]; 32.4 µM (active) and 20 µM (active) in assay [17].
